Common to all, as to experiment: DAPPL (digital affinity profiling via proximity ligation, sequencing); 10 mM Tris-HCl pH 7.5, 50 mM NaCl, 1 mM DTT, 4% glycerol, room temperature, 30 min; GST-TFs on glutathione beads, 16-mer random dsDNA library, 0.1% formaldehyde crosslink after washing; high values mean tight binding
The target of one assay is T1, FLI1 (Homo sapiens, UniProt Q01543 1-452).
T1 sequence: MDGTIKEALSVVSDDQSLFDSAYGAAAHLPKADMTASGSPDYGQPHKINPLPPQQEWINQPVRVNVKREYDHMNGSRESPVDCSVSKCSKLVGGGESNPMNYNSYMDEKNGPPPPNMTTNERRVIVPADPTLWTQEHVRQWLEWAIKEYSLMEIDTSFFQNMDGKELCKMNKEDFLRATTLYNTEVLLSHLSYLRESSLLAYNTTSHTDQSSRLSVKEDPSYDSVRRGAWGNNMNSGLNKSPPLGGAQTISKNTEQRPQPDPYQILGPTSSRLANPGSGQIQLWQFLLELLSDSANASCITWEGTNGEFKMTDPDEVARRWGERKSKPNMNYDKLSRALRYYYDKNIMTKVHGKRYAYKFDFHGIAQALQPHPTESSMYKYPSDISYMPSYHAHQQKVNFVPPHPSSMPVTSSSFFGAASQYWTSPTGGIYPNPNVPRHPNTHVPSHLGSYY
The following applies: protein: recombinant; tags: N-terminal GST; dsDNA, one strand shown. The gist of the method: (§1)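 Human transcription factors were made in yeast as GST fusions, captured on glutathione beads and barcoded with DNA. With a tag-only sample included, the pool was incubated with 200 nmole of a random double-stranded 16-mer DNA library in Tris/NaCl/DTT/glycerol buffer at room temperature for 30 min, then crosslinked with 0.1% formaldehyde after washing, ligated by proximity, amplified and sequenced. For binding signal, each hexamer's read frequency for a factor is divided by its frequency for the tag-only sample.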

The target of the next assay is T2, ELK1 (Homo sapiens, UniProt P19419 1-428).
T2 sequence: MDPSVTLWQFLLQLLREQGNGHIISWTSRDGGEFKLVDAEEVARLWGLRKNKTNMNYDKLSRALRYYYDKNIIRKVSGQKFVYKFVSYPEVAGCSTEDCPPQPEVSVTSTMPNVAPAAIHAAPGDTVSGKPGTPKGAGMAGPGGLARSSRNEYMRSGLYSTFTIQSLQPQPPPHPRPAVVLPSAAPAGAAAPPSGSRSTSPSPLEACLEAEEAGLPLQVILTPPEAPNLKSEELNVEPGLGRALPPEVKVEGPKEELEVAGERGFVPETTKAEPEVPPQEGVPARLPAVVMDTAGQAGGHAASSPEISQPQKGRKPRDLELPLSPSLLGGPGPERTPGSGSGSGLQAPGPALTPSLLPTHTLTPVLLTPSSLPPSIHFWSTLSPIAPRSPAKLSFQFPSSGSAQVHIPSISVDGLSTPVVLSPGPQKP
The following applies: protein: recombinant; tags: N-terminal GST; dsDNA, one strand shown. The gist of the method: as §1

In another assay the target is T3, GABPA (Homo sapiens, UniProt Q06546 1-454).
T3 sequence: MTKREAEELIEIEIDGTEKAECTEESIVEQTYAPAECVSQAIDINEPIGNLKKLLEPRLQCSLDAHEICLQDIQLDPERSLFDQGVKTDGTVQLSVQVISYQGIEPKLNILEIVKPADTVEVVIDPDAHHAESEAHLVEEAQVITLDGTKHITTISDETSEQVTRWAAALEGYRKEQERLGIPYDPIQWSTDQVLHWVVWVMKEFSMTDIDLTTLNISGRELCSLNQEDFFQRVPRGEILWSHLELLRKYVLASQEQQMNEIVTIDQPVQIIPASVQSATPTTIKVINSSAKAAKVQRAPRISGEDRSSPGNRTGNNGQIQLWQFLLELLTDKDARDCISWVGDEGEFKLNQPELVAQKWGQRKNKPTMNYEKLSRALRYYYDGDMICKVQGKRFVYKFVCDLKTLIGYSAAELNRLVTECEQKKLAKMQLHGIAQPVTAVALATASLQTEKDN
The following applies: protein: recombinant; tags: N-terminal GST; dsDNA, one strand shown. The gist of the method: as §1

The next assay has as its target T4, ERG (Homo sapiens, UniProt P11308 1-479).
T4 sequence: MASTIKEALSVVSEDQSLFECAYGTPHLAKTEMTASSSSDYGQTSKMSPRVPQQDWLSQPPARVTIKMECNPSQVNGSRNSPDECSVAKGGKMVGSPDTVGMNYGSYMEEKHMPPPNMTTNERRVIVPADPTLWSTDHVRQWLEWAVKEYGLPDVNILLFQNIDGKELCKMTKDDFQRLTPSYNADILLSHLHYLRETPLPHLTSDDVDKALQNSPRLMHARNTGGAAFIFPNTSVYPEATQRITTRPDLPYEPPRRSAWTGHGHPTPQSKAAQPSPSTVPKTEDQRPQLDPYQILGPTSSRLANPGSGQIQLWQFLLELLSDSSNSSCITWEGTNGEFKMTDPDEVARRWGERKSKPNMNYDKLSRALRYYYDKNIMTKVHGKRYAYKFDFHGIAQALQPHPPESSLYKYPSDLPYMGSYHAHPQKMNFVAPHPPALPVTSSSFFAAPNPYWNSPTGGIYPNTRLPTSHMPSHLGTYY
The following applies: protein: recombinant; tags: N-terminal GST; dsDNA, one strand shown. The gist of the method:
as §1

The target in a further assay is ELF1 (Homo sapiens, UniProt P32519 1-619). The following applies: protein: recombinant; tags: N-terminal GST; dsDNA, one strand shown. The gist of the method:
as §1

The next assay has as its target T5, EHF (Homo sapiens, UniProt Q9NZC4 1-300).
T5 sequence: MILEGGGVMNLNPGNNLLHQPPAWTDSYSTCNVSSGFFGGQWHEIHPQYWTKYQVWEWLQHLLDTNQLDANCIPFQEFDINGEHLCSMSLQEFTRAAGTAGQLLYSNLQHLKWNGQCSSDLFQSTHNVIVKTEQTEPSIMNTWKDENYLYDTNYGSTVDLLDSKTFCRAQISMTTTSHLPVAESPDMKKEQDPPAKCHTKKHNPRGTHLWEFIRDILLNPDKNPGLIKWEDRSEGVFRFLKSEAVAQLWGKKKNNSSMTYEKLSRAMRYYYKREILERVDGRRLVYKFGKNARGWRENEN
The note with it: protein: recombinant; tags: N-terminal GST; dsDNA, one strand shown. In outline: as §1

The next assay has as its target SPI1 (Homo sapiens, UniProt P17947 1-270). The following applies: protein: recombinant; tags: N-terminal GST; dsDNA, one strand shown. The gist of the method:
as §1

The next assay concerns the target SPIB (Homo sapiens, UniProt Q01892 1-262). The note with it: protein: recombinant; tags: N-terminal GST; dsDNA, one strand shown. In outline: as §1
Another assay addresses T6, ELK3 (Homo sapiens, UniProt P41970 1-407).
T6 sequence: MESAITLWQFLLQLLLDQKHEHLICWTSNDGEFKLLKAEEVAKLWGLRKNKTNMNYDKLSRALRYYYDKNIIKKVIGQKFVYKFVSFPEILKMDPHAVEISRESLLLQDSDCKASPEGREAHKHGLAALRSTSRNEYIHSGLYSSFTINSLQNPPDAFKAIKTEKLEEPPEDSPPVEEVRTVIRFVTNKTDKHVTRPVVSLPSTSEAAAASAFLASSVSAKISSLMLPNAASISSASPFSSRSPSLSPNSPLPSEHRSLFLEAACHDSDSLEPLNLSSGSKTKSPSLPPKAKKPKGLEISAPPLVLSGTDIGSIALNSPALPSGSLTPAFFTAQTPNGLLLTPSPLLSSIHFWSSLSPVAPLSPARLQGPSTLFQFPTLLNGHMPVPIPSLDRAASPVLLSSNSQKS
The note with it: protein: recombinant; tags: N-terminal GST; dsDNA, one strand shown. In outline: as §1

For the next assay, the target named is T7, FEV (Homo sapiens, UniProt Q99581 1-238).
T7 sequence: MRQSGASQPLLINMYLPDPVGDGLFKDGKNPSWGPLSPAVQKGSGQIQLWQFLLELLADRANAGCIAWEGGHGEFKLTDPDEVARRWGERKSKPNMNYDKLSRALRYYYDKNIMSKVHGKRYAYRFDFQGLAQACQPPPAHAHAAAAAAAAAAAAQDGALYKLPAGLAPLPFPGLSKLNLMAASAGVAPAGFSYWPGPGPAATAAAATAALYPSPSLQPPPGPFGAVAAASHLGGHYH
The following applies: protein: recombinant; tags: N-terminal GST; dsDNA, one strand shown. The gist of the method:
as §1

The target in a further assay is ETV5 (Homo sapiens, UniProt P41161 1-510). The note with it: protein: recombinant; tags: N-terminal GST; dsDNA, one strand shown. In outline: as §1
Chain of ETV5 (P41161 whole entry): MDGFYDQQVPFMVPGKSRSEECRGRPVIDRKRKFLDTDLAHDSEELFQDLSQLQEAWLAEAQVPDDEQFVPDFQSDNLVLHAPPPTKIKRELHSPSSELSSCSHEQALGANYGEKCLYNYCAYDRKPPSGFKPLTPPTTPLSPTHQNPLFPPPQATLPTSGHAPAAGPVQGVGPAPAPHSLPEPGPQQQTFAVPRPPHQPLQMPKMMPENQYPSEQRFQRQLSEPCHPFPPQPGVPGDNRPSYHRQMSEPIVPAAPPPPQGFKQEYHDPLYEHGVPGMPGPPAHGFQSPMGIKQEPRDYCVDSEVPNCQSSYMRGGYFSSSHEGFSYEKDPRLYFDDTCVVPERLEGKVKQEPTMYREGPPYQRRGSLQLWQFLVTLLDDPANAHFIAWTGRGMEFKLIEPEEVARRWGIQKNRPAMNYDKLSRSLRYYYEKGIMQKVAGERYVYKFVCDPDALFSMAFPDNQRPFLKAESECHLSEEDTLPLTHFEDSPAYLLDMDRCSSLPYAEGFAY
The next assay concerns the target HSF1 (Homo sapiens, UniProt Q00613 1-529). The following applies: protein: recombinant; tags: N-terminal GST; chain copies: 3; dsDNA, one strand shown. In outline:
as §1

The target in another assay is T8, SPIC (Homo sapiens, UniProt Q8N5J4 1-248).
T8 sequence: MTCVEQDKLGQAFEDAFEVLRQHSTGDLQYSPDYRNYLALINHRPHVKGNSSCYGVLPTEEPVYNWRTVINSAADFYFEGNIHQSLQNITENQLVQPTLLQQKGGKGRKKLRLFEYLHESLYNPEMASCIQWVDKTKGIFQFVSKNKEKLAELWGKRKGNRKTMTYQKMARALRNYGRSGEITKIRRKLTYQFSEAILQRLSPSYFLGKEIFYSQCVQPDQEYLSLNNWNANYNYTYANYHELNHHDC
The note with it: protein: recombinant; tags: N-terminal GST; dsDNA, one strand shown. In outline:
as §1

The target of the next assay is ELF4 (Homo sapiens, UniProt Q99607 1-663). The following applies: protein: recombinant; tags: N-terminal GST; dsDNA, one strand shown. The gist of the method:
as §1

A further assay concerns the target T9, ELK4 (Homo sapiens, UniProt P28324-2 1-405).
T9 sequence: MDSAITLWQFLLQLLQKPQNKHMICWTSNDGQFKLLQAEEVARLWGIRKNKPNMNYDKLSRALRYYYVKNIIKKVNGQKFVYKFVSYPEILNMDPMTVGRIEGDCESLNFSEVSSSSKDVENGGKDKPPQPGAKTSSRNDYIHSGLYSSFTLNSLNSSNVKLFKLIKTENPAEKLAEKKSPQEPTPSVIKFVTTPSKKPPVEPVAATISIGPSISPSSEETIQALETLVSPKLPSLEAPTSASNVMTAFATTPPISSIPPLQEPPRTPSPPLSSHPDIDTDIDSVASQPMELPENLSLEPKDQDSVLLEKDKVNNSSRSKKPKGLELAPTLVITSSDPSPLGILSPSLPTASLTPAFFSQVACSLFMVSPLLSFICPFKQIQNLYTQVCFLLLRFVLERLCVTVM
The note with it: protein: recombinant; tags: N-terminal GST; dsDNA, one strand shown. The gist of the method:
as §1

A further assay has as its target T10, ETV2 (Homo sapiens, UniProt O00321 1-342).
T10 sequence: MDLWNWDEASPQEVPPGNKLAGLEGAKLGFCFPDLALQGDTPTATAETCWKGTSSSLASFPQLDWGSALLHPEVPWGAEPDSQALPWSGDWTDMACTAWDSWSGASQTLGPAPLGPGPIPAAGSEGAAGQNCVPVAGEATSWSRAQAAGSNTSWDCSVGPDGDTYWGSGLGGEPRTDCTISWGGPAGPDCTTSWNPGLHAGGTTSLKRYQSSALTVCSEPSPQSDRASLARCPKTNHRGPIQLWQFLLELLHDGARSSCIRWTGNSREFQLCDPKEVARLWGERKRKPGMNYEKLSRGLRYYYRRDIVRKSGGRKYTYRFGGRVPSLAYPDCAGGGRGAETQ
The following applies: protein: recombinant; tags: N-terminal GST; dsDNA, one strand shown. The gist of the method: as §1

In another assay the target is T11, ELF3 (Homo sapiens, UniProt P78545 1-371).
T11 sequence: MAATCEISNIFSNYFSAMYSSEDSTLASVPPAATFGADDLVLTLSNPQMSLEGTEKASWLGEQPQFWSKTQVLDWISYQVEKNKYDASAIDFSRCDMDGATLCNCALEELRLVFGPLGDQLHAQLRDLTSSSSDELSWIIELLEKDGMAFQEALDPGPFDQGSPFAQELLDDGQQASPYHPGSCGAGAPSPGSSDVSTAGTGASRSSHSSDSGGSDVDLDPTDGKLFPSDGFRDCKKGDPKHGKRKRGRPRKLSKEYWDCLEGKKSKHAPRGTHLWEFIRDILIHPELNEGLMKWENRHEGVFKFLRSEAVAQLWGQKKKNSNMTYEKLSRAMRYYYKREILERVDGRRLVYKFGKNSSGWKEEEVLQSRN
The following applies: protein: recombinant; tags: N-terminal GST; dsDNA, one strand shown. In outline:
as §1

Another assay deals with CRX (Homo sapiens, UniProt O43186 1-299). The following applies: protein: recombinant; tags: N-terminal GST; dsDNA, one strand shown. In outline: as §1
Chain of CRX (O43186 whole entry): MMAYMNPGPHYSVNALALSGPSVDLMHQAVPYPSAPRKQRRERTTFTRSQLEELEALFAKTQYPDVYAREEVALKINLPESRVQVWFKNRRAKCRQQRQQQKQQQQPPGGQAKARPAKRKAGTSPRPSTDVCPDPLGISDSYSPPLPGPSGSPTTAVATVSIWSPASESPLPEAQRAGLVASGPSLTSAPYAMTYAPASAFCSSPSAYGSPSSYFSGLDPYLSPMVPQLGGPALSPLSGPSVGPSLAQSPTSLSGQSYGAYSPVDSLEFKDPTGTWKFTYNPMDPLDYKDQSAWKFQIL
A further assay concerns the target ETV1 (Homo sapiens, UniProt P50549 1-477). The following applies: protein: recombinant; tags: N-terminal GST; dsDNA, one strand shown. The gist of the method:
as §1

Chain of ETV1 (P50549 whole entry): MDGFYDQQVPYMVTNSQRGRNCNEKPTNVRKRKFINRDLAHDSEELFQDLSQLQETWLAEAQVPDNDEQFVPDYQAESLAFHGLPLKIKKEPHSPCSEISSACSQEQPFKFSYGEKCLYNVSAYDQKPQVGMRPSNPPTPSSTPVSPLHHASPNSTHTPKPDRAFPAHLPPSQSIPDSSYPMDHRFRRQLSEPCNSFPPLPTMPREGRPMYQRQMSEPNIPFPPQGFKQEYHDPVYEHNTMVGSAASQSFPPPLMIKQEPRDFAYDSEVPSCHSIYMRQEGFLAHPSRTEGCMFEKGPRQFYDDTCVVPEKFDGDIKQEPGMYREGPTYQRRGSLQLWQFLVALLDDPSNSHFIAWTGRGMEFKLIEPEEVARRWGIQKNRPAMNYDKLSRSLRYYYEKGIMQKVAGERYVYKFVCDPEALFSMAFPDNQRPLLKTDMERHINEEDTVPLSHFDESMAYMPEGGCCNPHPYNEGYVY
Chain of ELF1 (P32519 whole entry): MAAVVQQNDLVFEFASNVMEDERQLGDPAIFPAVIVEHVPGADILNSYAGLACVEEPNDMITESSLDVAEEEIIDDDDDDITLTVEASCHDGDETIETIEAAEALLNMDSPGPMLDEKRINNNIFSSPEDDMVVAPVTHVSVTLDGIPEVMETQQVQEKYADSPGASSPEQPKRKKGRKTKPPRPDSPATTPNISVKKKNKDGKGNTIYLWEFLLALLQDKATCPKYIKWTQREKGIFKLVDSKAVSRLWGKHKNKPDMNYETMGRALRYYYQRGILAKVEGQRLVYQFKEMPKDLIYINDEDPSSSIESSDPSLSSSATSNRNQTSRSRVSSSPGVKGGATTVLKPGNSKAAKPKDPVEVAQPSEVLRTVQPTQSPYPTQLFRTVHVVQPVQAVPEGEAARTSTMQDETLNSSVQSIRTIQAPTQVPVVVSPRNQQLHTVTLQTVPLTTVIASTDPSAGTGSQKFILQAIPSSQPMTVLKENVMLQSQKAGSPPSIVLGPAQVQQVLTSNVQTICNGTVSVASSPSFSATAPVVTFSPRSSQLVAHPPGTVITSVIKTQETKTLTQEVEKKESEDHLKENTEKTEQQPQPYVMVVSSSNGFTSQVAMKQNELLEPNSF
Chain of SPIB (Q01892 whole entry): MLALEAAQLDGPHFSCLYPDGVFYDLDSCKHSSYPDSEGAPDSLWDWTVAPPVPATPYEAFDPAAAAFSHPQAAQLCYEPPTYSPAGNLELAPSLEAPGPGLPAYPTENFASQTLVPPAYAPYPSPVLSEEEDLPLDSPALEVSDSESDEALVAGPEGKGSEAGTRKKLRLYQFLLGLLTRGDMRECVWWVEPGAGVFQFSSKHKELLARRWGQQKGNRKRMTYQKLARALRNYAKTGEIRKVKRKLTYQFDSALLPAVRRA
Chain of HSF1 (Q00613 whole entry): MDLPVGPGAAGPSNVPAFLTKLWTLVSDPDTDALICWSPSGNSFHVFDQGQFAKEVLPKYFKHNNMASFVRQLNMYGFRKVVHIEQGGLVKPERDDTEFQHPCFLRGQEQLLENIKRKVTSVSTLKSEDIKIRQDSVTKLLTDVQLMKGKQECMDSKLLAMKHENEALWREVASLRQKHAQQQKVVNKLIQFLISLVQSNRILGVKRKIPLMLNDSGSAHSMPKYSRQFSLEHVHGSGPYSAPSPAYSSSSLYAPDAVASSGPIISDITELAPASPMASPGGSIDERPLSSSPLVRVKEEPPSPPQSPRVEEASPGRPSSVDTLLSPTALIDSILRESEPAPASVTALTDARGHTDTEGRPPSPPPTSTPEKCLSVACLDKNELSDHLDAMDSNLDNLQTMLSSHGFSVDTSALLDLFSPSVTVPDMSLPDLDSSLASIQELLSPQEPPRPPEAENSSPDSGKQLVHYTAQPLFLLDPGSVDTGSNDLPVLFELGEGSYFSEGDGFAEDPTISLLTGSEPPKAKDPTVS
Chain of ELF4 (Q99607 whole entry): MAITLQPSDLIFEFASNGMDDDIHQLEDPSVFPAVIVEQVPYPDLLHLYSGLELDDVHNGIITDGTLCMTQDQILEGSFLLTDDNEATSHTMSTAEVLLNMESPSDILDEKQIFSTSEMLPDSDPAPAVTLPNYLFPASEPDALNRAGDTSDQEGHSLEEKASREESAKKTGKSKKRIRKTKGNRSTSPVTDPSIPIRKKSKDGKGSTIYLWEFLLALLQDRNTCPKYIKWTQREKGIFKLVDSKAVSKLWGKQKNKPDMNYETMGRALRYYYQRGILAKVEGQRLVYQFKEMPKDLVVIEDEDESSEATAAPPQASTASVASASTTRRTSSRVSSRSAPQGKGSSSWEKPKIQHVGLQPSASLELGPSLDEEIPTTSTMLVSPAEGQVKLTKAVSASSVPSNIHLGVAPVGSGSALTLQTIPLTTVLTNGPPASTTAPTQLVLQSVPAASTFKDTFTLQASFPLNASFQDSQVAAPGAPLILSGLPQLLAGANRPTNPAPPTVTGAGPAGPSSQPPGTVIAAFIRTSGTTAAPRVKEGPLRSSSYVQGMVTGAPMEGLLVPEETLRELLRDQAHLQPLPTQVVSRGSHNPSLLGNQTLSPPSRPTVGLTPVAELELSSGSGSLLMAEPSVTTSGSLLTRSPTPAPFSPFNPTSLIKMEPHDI

In the case of CTCAAA, the binding signal was 1.2 fold enrichment (6-mer frequency, TF over GST control) in the assay with FLI1; 1.14 fold enrichment (6-mer frequency, TF over GST control) with ELK1; 1.16 fold enrichment (6-mer frequency, TF over GST control) with GABPA; 1.13 fold enrichment (6-mer frequency, TF over GST control) with ERG; 1.25 fold enrichment (6-mer frequency, TF over GST control) in the assay with ELF1; 1.11 fold enrichment (6-mer frequency, TF over GST control) with EHF. Moreover, the binding signal is 1.29 fold enrichment (6-mer frequency, TF over GST control) in the assay with SPI1; 1.23 fold enrichment (6-mer frequency, TF over GST control) in the assay with SPIB; 1.15 fold enrichment (6-mer frequency, TF over GST control) in the assay with ELK3; 1.28 fold enrichment (6-mer frequency, TF over GST control) in the assay with FEV; 1.18 fold enrichment (6-mer frequency, TF over GST control) with ETV5; 1.24 fold enrichment (6-mer frequency, TF over GST control) in the assay with HSF1. In addition, the binding signal was 1.2 fold enrichment (6-mer frequency, TF over GST control) with SPIC; 1.18 fold enrichment (6-mer frequency, TF over GST control) with ELF4; 1.2 fold enrichment (6-mer frequency, TF over GST control) with ELK4; 1.16 fold enrichment (6-mer frequency, TF over GST control) in the assay with ETV2; 1.32 fold enrichment (6-mer frequency, TF over GST control) with ELF3; 1.25 fold enrichment (6-mer frequency, TF over GST control) with CRX. Further, the binding signal with ETV1 was 1.2 fold enrichment (6-mer frequency, TF over GST control).

For the origin of these results see paper PMC7862700, “An all-to-all approach to the identification of sequence-specific readers for epigenetic DNA modifications on cytosine”.
